# Screening data from PubChem.
# Sampled rows, rich in hits. Any-hit rate of the full collection: about 7.9%.
# LASV entry inh = qHTS for Inhibitors of binding or entry into cells for Lassa Virus; Potency, µM (series often up to 37.9 µM), for the others: at the top dose activity change, negative = inhibition, usual class: inhibitors; Lassa virus pseudotype entry inhibition, cell reporter; 1.2% of 300,000 active; calls by dose curve; tested in HEK293 cells; note: potency is the fitted concentration of half-maximal effect; nearly all actives have a fitted effect of over 50% in size
# MARV entry inh = qHTS for inhibitors of binding or entry into cells for Marburg Virus; Potency, µM (highest dose often 37.8 µM), for inactives: at the top dose activity change, negative = inhibition, most hits filed as inhibitors; 1.8% of 300,000 active; Marburg virus pseudotyped entry inhibition, cell reporter; calls by dose curve; tested in HEK293 cells; note: potency is the fitted concentration of half-maximal effect
# FMDV inh = High Throughput Screening for Foot and Mouth Disease Virus Antivirals. FMDV antiviral cell-based qHTS. Potency, µM (series often up to 57.9 µM), without a hit: at the highest dose activity change, negative = inhibition, most hits filed as inhibitors. 1.2% of 410,000 active. AID 1159524, 2015; calls by dose curve; tested in HEK293T cells; note: read-out not given here; potency is the fitted concentration of half-maximal effect; nearly all actives have a fitted effect of over 45% in size
# HCMV antiviral = qHTS Assay for inhibitors of the human cytomegalovirus (HCMV). AID 1259415, 2018. 4.5% of 410,000 active. activity change, negative = inhibition, % at 57.5 µM. HFF cells, HCMV-luciferase reporter, 72 h; hits give low values; in the data active = activity change below about -60%; inconclusive = no clear call, values can overlap the other calls; inactive = above about -39%
#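 Human foreskin fibroblasts infected with luciferase-reporter HCMV at MOI 1 PFU/cell, compounds at two doses. Luciferase measured 72 h post infection; normalized to buffer-only basal and Salinomycin (10uM) controls.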
# HCV inhibitor = qHTS Assay for Inhibitors of Hepatitis C Virus (HCV); Huh7.5.1 HCVcc-Cre infection, luciferase reporter, 44 h; Potency, µM (titrated, usually from 41.8 µM), inactives show at the top dose activity change, negative = inhibition, most hits filed as inhibitors; 3.4% of 340,000 active; AID 651820, 2012; active = well fitted inhibition curve with a large enough effect; inconclusive = small, poorly fitted or top-dose-only effect, or another doubt; inactive = no such curve, though single readings can be large or run the other way; note: potency is the fitted concentration of half-maximal effect
#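 After 44 h co-culture of compound, cells and HCVcc-Cre (~0.5 moi), substrate is added for 15 min at room temperature and luciferase measured over 15 sec. Cells were seeded at 1,000/well and pre-cultured 4 h.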
# Starred values were filed as active, the others as inactive; ? = inconclusive; nt = no result shown; [ ] = another dose, or the depositor's remark. % is set by controls: 0 for no effect and ±100 for the full control effect.
SMILES,LASV entry inh,MARV entry inh,FMDV inh,HCMV antiviral,HCV inhibitor
N#Cc1cc2c(nc1SCC(=O)Nc1ccc(Cl)c(C(F)(F)F)c1)C1CCN2CC1,-0.3%[46.1 µM],?,0.0%,-68.4*,nt
CCc1nccn1CCC(=O)N1CCCC(N2CCN(c3cccc(Cl)c3)CC2)C1 (stereo not given),nt,nt,32.8%,20.4,?
COc1ccc(CCNC(=O)C(=O)NCC(c2ccc3c(c2)OCO3)N2CCOCC2)cc1OC (stereo not given),-10.9%[46.1 µM],nt,-19.2%,30.6,nt
CCOc1ccc(Br)cc1C(=O)Nc1ccc(C(=O)NCC(C)C)cc1,3.3%,?,-28.8%,-80.0*,?
CCN1CC2=C(OC(N)=C(C#N)C2c2cccs2)/C(=C\c2cccs2)C1 (stereo not given),-44.7%,?,nt,-29.9,14.1µM*
CC(C)CCn1c(=O)c2sccc2n2c(CCCC(=O)Nc3ccc(F)c(Cl)c3)nnc12,5.6%[46.1 µM],nt,-8.5%,?,nt
N#Cc1ccccc1NC(=O)CSc1nnc(-c2ccccc2)n1-c1ccccc1,?,?,?,?,1.5%
COc1cc(CNc2ccc3[nH]c(=O)[nH]c3c2)ccc1OCc1ccccc1C,-10.7%,-21.8%,?,-70.1*,-38.1%
COc1cccc(/C=N/NC(=O)c2ccc(=O)[nH]n2)c1O,nt,nt,61.2%,-0.3,7.8%
Cc1ccc(-c2csc(N3CCC[C@@H]3C(=O)NCCn3c([C@H](C)N)nc4ccccc43)n2)cc1,nt,nt,nt,0.2,nt
Cn1cnc(CCNC(=O)[C@@H]2[C@@H](CO)[C@@H]3Cn4c(cccc4=O)[C@H]2N3C(=O)Nc2ccccc2)c1,nt,nt,nt,-6.3,nt
CC(C)Cn1c(SC(C)C(=O)Nc2ccc3c(c2)OCCO3)nc2ccccc2c1=O (stereo not given),11.6µM*,?,nt,?,-16.6%
CCCCn1c(N)c(N(CC)C(=O)c2cccc(OC)c2)c(=O)[nH]c1=O,24.4%[46.1 µM],3.5%[46.1 µM],-8.0%,-71.7*,4.9%
O=C(O)c1cccc(-c2nnn(Cc3ccccc3)n2)c1,?,?,-10.3%,31.0,15.0%
C=CCNc1oc(-c2cccc3ccccc23)nc1C#N,4.8%,8.0%,nt,6.6,6.31µM*
O=C(CCCN1C(=O)/C(=C\c2cccs2)SC1=S)Nc1ccccn1,-27.9%,-11.0%[46.1 µM],4.4%,-96.8*,25.1µM*
C=CCOc1ccc(CNC(C)(C)C)cc1OC,-3.0%,-9.9%,-8.3%,-0.8,-1.1%
Cc1ccc2nc(CSc3nc(C)ccc3C#N)[nH]c2c1,1.03µM*,2.31µM*,8.91µM*,144.2,?
CCOc1ccccc1NC(=O)c1ccc(CN2CCc3ccccc3C2)cc1,3.1%,2.5%,-10.8%,1.0,?
COc1ccc(N2C(=O)N3[C@H](c4ccccc4)[C@@H](C)C[C@H]4c5ccccc5C[C@]43C2=O)cc1,nt,2.0%[14.2 µM],nt,nt,nt
COc1cc(/C=C/c2ccc3cccc(O)c3n2)cc(Cl)c1OC,?,4.47µM*,-9.9%,-37.0,?
Cc1ccc(-n2ncc3c(N4CCCCCC4)ncnc32)cc1Cl,15.3%[46.1 µM],nt,63.1µM*,-90.3*,nt
CCOC(=O)C1CCCN(C(=O)c2ccc(S(=O)(=O)NCc3ccco3)cc2)C1 (stereo not given),1.4%,-28.7%,-22.3%,-15.8,6.4%
CCc1ccc2[nH]c(=O)c(CN(Cc3ccc(OC)cc3)Cc3nnnn3CCOC)cc2c1,?,14.1µM*,?,-12.4,-10.7%
C/C(=N\Nc1nc(N2CCOCC2)nc(N2CCOCC2)n1)c1cccs1,-22.3%,-27.3%[46.1 µM],-15.7%,-19.4,-28.8%
SMILES,LASV entry inh,MARV entry inh,FMDV inh,HCMV antiviral,HCV inhibitor
COc1cc(CCCN2C(=S)NC[C@H]2Cc2ccc(O)cc2)cc(OC)c1OC,nt,nt,-20.5%,-12.7,11.2µM*
COCC1CCCN(Cc2ccc3c(c2)CN(C(=O)c2cnn(C(C)C)c2)CCO3)C1 (stereo not given),nt,nt,-10.6%,nt,nt
COc1cc([C@H]2NC(=O)C[C@@H]2C(=O)O)ccc1OC(C)C,nt,nt,nt,-13.1,nt
Cc1ccc(C(CC(=O)Nc2ccc(C)cc2C)N2Cc3ccccc3C2=O)cc1 (stereo not given),?,nt,59.2%,1.5,nt
Cc1ccc(/C=C/c2ccc3cccc(O)c3n2)s1,?,?,20.7%,113.7,?
C=CC[C@@H]1C=C[C@@H](Oc2ccc(OC)cc2)[C@@H](COC(=O)c2ccc(Br)cc2)O1,nt,-4.5%[14.2 µM],nt,nt,nt
O=C(CCCCCn1c(=S)[nH]c2ccc(N3CCOCC3)cc2c1=O)NCc1ccc(Cl)cc1,?,?,?,-75.0*,-19.3%
CC1CCCC(NC(=O)COC(=O)c2ccc(N(C)C)cc2)C1C (stereo not given),?,-1.4%,-3.5%,4.3,2.82µM*
Cc1ccc2oc(-c3cccc(NC(=O)c4sc5c([N+](=O)[O-])cccc5c4Cl)c3)nc2c1,-9.3%[46.1 µM],1.8%[46.1 µM],11.4%,24.4,nt
C=CC(=O)N1C(=O)c2ccccc2S1(=O)=O,?,67.1%[14.2 µM],nt,nt,nt
COc1ccc(CN2CCN(C(=O)c3ccc(S(=O)(=O)NCc4ccco4)cc3)CC2)cc1,?,0.316µM*,?,-83.5*,?
CCc1c(C(=O)Nc2ccncc2)csc1C,-7.8%,-16.0%,?,-99.8*,?
Cc1oc2ccc(O)cc2c1C(=O)c1ccc(Cl)cc1,21.4%,0.8%,27.7%,11.0,?
O=[N+]([O-])c1ccccc1C1Nc2cccc3cccc(c23)N1,?,-15.8%,-5.5%,-17.8,-15.6%
Cc1ncc2c(c1CNC(=O)c1ccccc1F)CCN(C(=O)c1ccc3c(c1)OCCO3)C2,nt,nt,-7.6%,nt,nt
CSc1cccc(N2C(=O)N(Cc3ccc([N+](=O)[O-])cc3)c3ccccc3S2(=O)=O)c1,?,nt,?,-32.8,nt
CCOC(=O)c1c(C)n(C)c2ccc(O)cc12,nt,nt,nt,-2.0,nt
COC(=O)NC(c1ccc2c(c1)OCO2)C(C(=O)OC)C(=O)OC (stereo not given),nt,25.1%[14.2 µM],nt,nt,nt
CCN1C(=NCc2ccc(OC)cc2)NC(c2cccc(F)c2)C(C(=O)OC)=C1C (stereo not given),nt,2.4%[14.2 µM],nt,nt,nt
O=C1NC(c2ccccc2)Nc2c1sc(=S)n2-c1ccccc1 (stereo not given),-6.7%,21.2%[46.1 µM],?,-103.7*,0.5%
Cc1nn(-c2ccccc2)c2nc(C3CC3)cc(C(=O)Nc3cccc(F)c3)c12,?,nt,?,-66.6*,nt
Cc1cccc(CS(=O)(=O)Cc2ccc(C(=O)NCc3ccc(F)cc3)o2)c1,?,nt,-6.4%,-12.0,nt
CC(=O)Nc1ccccc1-c1nc2ccc(C(=O)N3CCN(c4cc(C)ccc4C)CC3)cc2[nH]c1=O,nt,nt,?,-65.1*,15.9%
O=c1c2sc(-c3ccccc3)cc2nc2n1CCC2,?,4.47µM*,-48.1%,27.0,7.7%
